Consider 26 sequences from the supplement of paper PMC10338343.

± gives the standard deviation. Where only a bound is given, the exact number is not on record here.

For the first assay, the system named is MILI (PIWIL2) piRISC loaded with L1MC piRNA (26 nt). The experiment in a line: pre-steady-state target cleavage rate (min^-1); guide: L1MC piRNA 5'p-UAACUAAAUACUAUGCAAGCUGUAGG; MIWI and MILI are mouse PIWI proteins and EfPiwi is from a freshwater sponge; tags in brackets are library labels; higher = faster piRNA-guided slicing of the target. The following applies: auxiliary factor: 500 nM mouse GTSF1. How it is done:
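Cleave-'n-Seq: a library of target RNAs (target site embedded in constant flanks, ACAGCATTCCGCGTTAGTGATATCCG... 5' flank; DNA-blocked outside the site) at 0.1 nM was incubated with 1 nM active mouse MILI or MIWI piRISC (synthetic 5'-monophosphorylated piRNA guide) with or without 500 nM mouse GTSF1 at 33 °C for 1 min to 16 h. Uncleaved targets were sequenced and normalised to non-target controls, and the pooled three trials were fitted to a burst-and-steady-state model to give the pre-steady-state cleavage rate (min^-1; k3 is constrained to at most 1e-4). Sequence is the target site only; target names encode pairing extent (gX:gY) and contiguous / 1-mismatch / 2-mismatch / bulge geometry. Fits with R² ≤ 0 are excluded.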
Take UCCUCCUACAGCUUGCAGUAGUAUUUAGUUA: the “pre-steady-state target cleavage rate” value came to 0.0101 ± 0.0053.

Turning to UCCUGGAUGUCGAAGACAUAGUAUUUAGUUA, the “pre-steady-state target cleavage rate” value stood at 0.0117 ± 0.0056.

For UCCUGGAUGUGCUUGCAUUGUAUUUACUUA, the “pre-steady-state target cleavage rate” value was 0.0239 ± 0.0082.

Take UCCUGGAUGUCCAAGCAUAGUAUUUAGUAA: the “pre-steady-state target cleavage rate” value turned out to be 0.0187 ± 0.0069.

Turning to UCCUGCAACAGCUUGCAUAGUAUUUAGUUA, the “pre-steady-state target cleavage rate” value was 0.398 ± 0.028.

Regarding UCCUGGAUGUGCUUGCAUAGUAUCUUAGUUA, the “pre-steady-state target cleavage rate” value is 0.135 ± 0.019.

UCCUGGAACAGCUUGCAAAGUAUAUAGUUA: the “pre-steady-state target cleavage rate” value came out at 0.116 ± 0.013.

For the sequence “UCCUCCUACAGCUUGCAUAGUAUUUAGUUU [g2:g26:cont:t1U]”, the “pre-steady-state target cleavage rate” value was 0.35 ± 0.02.

Turning to UCCUCCUACAGCUUGCAUAGUAUUAUGUUA, the “pre-steady-state target cleavage rate” value stood at 0.15 ± 0.025.

Turning to UCCUCGUACAGGUUGCAUAGUAUUUAGUUA, the “pre-steady-state target cleavage rate” value is 0.249 ± 0.01.

As for UCCUGGUACAGCUUGCAUAGUAAUUUAGUUA, the “pre-steady-state target cleavage rate” value was determined as 0.186 ± 0.025.

As for UCCUGCUACUGCUUGCAUAGUAUUUAGAUA, the “pre-steady-state target cleavage rate” value was 0.0911 ± 0.022.

As for UCCUGGAACAGCUUGGUAAGUAUUUAGAAA, the “pre-steady-state target cleavage rate” value amounted to 0.0429 ± 0.015.

On to UCCUCCUACAGCUUGCAUAGUUUUAGUUA, for which the “pre-steady-state target cleavage rate” value amounted to 0.0249 ± 0.0085.

As to UCCUGGAUGAGCUUGCAUAGUAUUAUCAAA, the “pre-steady-state target cleavage rate” value was found to be 0.00461 ± 0.0034.

Regarding UCCUGGAACAGGUUGCAUAGUAUUUAGAUA, the “pre-steady-state target cleavage rate” value was 0.136 ± 0.025.

Turning to UCCUCCUACAGCUUGCAUAGUAUUUAGUUUA, the “pre-steady-state target cleavage rate” value came to 0.333 ± 0.019.

Turning to “UCCUCCUACAGCUUGCAUAGUAUUUAGUUA [g2:g26:cont:t1A]”, the “pre-steady-state target cleavage rate” value amounted to 0.344 ± 0.02.

On to UCCUGGUACAGCUUGCAUAGAAUUUAGAUA, for which the “pre-steady-state target cleavage rate” value was found to be 0.0253 ± 0.013.

Regarding UCCUGCUAUCAGCUUGCAUAGUAUUUAGUUA, the “pre-steady-state target cleavage rate” value is 0.268 ± 0.022.

On to UCCUGGAUGUCGAAGCAUAUUAUUUAGUUA, for which the “pre-steady-state target cleavage rate” value turned out to be 0.00703 ± 0.0037.

Take UCCUGGAACAGCUUGCAAUCUAUUUAGUAA: the “pre-steady-state target cleavage rate” value stood at 0.025 ± 0.0099.

As to UCCUGGUACGCUUGCAUAGUAUUUAGUUA, the “pre-steady-state target cleavage rate” value stood at 0.222 ± 0.034.

For UCCUGGAUCAGCUUGCAUAGUAAUUAGAAA, the “pre-steady-state target cleavage rate” value turned out to be 0.0807 ± 0.02.

For UCCUGGAUGUGUCUUGCAUAGUAUUUAGUUA, the “pre-steady-state target cleavage rate” value turned out to be 0.072 ± 0.013.

Still in this assay, the particulars now being: auxiliary factor: none (no GTSF1).
As to UCCUGGAUGUCCAAGCAUAGUAUUUAGUAA, the “pre-steady-state target cleavage rate” value came to 0.00309 ± 0.0027.

UCCUGCAACAGCUUGCAUAGUAUUUAGUUA: the “pre-steady-state target cleavage rate” value came out at 0.0107 ± 0.0034.

With “UCCUGGAUGUCGAACGUUAGUAUUUUCAAA [g6:g13:cont:t1A]”, the “pre-steady-state target cleavage rate” value is less than 0.0001.

UCCUGGAUGUGCUUGCAUAGUAUCUUAGUUA: the “pre-steady-state target cleavage rate” value was determined as 0.0069 ± 0.0028.

As for UCCUGGAACAGCUUGCAAAGUAUAUAGUUA, the “pre-steady-state target cleavage rate” value turned out to be 0.00404 ± 0.0021.

As to “UCCUCCUACAGCUUGCAUAGUAUUUAGUUU [g2:g26:cont:t1U]”, the “pre-steady-state target cleavage rate” value was found to be 0.0339 ± 0.0087.

Consider UCCUCCUACAGCUUGCAUAGUAUUAUGUUA, for which the “pre-steady-state target cleavage rate” value came out at 0.00329 ± 0.0023.

As to UCCUCGUACAGGUUGCAUAGUAUUUAGUUA, the “pre-steady-state target cleavage rate” value came out at 0.00988 ± 0.0022.

Turning to UCCUGGUACAGCUUGCAUAGUAAUUUAGUUA, the “pre-steady-state target cleavage rate” value turned out to be 0.0129 ± 0.0045.

Regarding UCCUCCUACAGCUUGCAUAGUUUUAGUUA, the “pre-steady-state target cleavage rate” value was found to be 0.0026 ± 0.0026.

Take UCCUCCUACAGCUUGCAUAGUAUUUAGUUUA: the “pre-steady-state target cleavage rate” value turned out to be 0.0143 ± 0.0034.

For “UCCUCCUACAGCUUGCAUAGUAUUUAGUUA [g2:g26:cont:t1A]”, the “pre-steady-state target cleavage rate” value is 0.0103 ± 0.003.

Consider UCCUGCUAUCAGCUUGCAUAGUAUUUAGUUA, for which the “pre-steady-state target cleavage rate” value is 0.00819 ± 0.0029.

UCCUGGUACGCUUGCAUAGUAUUUAGUUA: the “pre-steady-state target cleavage rate” value came out at 0.0143 ± 0.0047.

For the sequence UCCUGGAUGUGUCUUGCAUAGUAUUUAGUUA, the “pre-steady-state target cleavage rate” value was found to be 0.014 ± 0.004.
